Screening data from PubChem BioAssay.
Sampled rows, rich in hits. Any-hit rate of the full collection: about 2.8%.
Peg3 promoter – reduces Peg3 promoter-driven luciferase expression in HeLa; HeLa PEG-Prom luciferase reporter, luminescence, overnight; inhibition, % at 20 µM; 360,000 compounds, 1.7% hits;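 active = inhibition of at least 50% at 20 µM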
CF NFkB block – blocks PAF-induced NF-kB reporter in cystic fibrosis cells | KKLEB NF-kB-GFP reporter, GFP fluorescence overnight | inhibition, % at 5 µM | 360,000 compounds, 0.86% hits;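 active = at least 50% inhibition at 5 µM, scaled per plate between neutral and stimulator controls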;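 note: PAF is a Pseudomonas aeruginosa culture filtrate used as stimulus; plate controls were PAF-stimulated DMSO wells for no effect and unstimulated DMSO wells for full effect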
HIF-2a block – HIF-2a inhibition | 786-0 RCC cells HIF-2a reporter, luciferase luminescence, overnight | inhibition, % at 18.8 µM | 360,000 compounds, 0.72% hits;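 active = inhibition of the luminescence signal of 40% or more relative to plate controls, in a single-dose primary screen at 18.75 µM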
TRPM1 prom inh – MITF TRPM1 promoter inhibition in SK-MEL-5 cells. SK-MEL-5 TRPM1 promoter luciferase, 24 h. inhibition, % at 12.5 µM. 330,000 compounds, 0.83% hits;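 active = mean inhibition across replicates of 60% or more, whatever share of single replicates reaches that level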
Shn3 inh set2 – Schnurri-3 reporter inhibition in Clone20 osteoblasts. inhibition, % at 12.5 µM. Clone20 osteoblast Shn3 3'UTR firefly luciferase, 24 h. 360,000 compounds, 0.52% hits;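 active = mean inhibition of at least 75% with every replicate also reaching 75%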;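 note: 0% = median of neutral control wells and 100% = pilot-screen positive control compound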
KKLEB tox – CF airway cell cytotoxicity counter-screen | KKLEB CF airway cells viability, ATPlite luminescence, overnight; active compounds read low; cells stimulated with P. aeruginosa culture filtrate | activity change (cytotoxicity), % at 5 µM | 360,000 compounds, 0.36% hits;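 active = corrected activity change at or below -50% at 5 µM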
An asterisk follows results filed as active.

What do the screens show for `COc1ccc(OCC(=O)Nc2cccc(NC(=O)COc3ccc(OC)cc3)n2)cc1`?
Peg3 promoter: -117.5; CF NFkB block: 48.7; HIF-2a block: -74.0; TRPM1 prom inh: -36.1; Shn3 inh set2: -37.3; KKLEB tox: -62.9*

What do the screens show for `Cc1ccc(-c2nnc(SCC(=O)N/N=C/c3ccccc3C(=O)O)n2-c2ccc(C)cc2)cc1`?
Peg3 promoter: 3.2; CF NFkB block: -8.4; HIF-2a block: 6.8; TRPM1 prom inh: -1.5; Shn3 inh set2: 10.2; KKLEB tox: -0.6

How did CCCCCCCCCCCCCCCC[n+]1ccc(/C=N/O)cc1 do in these assays?
Peg3 promoter: 104.4*; CF NFkB block: 28.3; HIF-2a block: 70.3*; TRPM1 prom inh: 77.7*; Shn3 inh set2: 57.8; KKLEB tox: -15.7

What do the screens show for `Cc1cc2c(c(=O)n1Cc1cccnc1)C(c1cccs1)C(C#N)=C(N)O2` (configuration not stated)?
Peg3 promoter: 5.8; CF NFkB block: 0.6; HIF-2a block: 26.3; TRPM1 prom inh: -2.6; Shn3 inh set2: -24.6; KKLEB tox: 1.1

How did Cc1ccc(N(C(=O)c2ccc(S(=O)(=O)N3CCCC3)cc2)C2C=CS(=O)(=O)C2)cc1 (configuration not stated) do in these assays?
Peg3 promoter: 12.1; CF NFkB block: 0.6; HIF-2a block: 4.5; TRPM1 prom inh: -2.6; Shn3 inh set2: -10.6; KKLEB tox: 9.1

Results for Cc1ccc(-n2c(C)cc(C(=O)COc3cccnc3[N+](=O)[O-])c2C)cc1 ?
Peg3 promoter: 36.1; CF NFkB block: -1.7; HIF-2a block: 58.6*; TRPM1 prom inh: 43.1; Shn3 inh set2: 43.0; KKLEB tox: -21.6

Results for COC(=O)C1CCC(=O)N1C(c1ccc(OC)cc1)c1cc(OC)c(OC)c(OC)c1 (configuration not stated) ?
Peg3 promoter: -25.7; CF NFkB block: 52.3*; HIF-2a block: 27.8; TRPM1 prom inh: 30.3; Shn3 inh set2: 10.1; KKLEB tox: -19.9

Results for CCC(Sc1nc2ccncc2[nH]1)C(=O)Nc1ccc(C)c(Cl)c1 (configuration not stated) ?
Peg3 promoter: 85.3*; CF NFkB block: -8.9; HIF-2a block: 11.2; TRPM1 prom inh: 14.3; Shn3 inh set2: -17.9; KKLEB tox: 0.1

How did O=C(CCCOc1ccc(Cl)cc1Cl)NCCCO do in these assays?
Peg3 promoter: -18.8; CF NFkB block: 15.8; HIF-2a block: -25.7; TRPM1 prom inh: 5.0; Shn3 inh set2: -12.8; KKLEB tox: -5.5

What do the screens show for `Cc1ccc(-c2nn(-c3ccccc3)cc2CNCc2ccccc2)cc1`?
Peg3 promoter: 52.9*; CF NFkB block: 10.6; HIF-2a block: -15.9; TRPM1 prom inh: -3.8; Shn3 inh set2: 43.8; KKLEB tox: -15.7

Results for O=[N+]([O-])c1cc(S(=O)(=O)NCCN2CCOCC2)ccc1Cl ?
Peg3 promoter: 21.1; CF NFkB block: 2.5; HIF-2a block: -5.8; TRPM1 prom inh: 4.3; Shn3 inh set2: -3.4; KKLEB tox: 2.0

How did Cc1[nH]c(=O)c(C#N)cc1-c1csc(-c2ccccc2)n1 do in these assays?
Peg3 promoter: 59.8*; CF NFkB block: -28.2; HIF-2a block: 18.3; TRPM1 prom inh: 30.8; Shn3 inh set2: 8.3; KKLEB tox: 3.6

Results for Cc1cc(NC(=O)C(C)SCC(=O)Nc2nc3c(F)cc(F)cc3s2)no1 (configuration not stated) ?
Peg3 promoter: -29.3; CF NFkB block: -6.9; HIF-2a block: -52.7; Shn3 inh set2: -22.0; KKLEB tox: 18.0

What do the screens show for `CC1(C(=O)NCCc2c[nH]c3ccccc23)CCN1CC1CCCCC1` (configuration not stated)?
Peg3 promoter: 1.1; CF NFkB block: 11.8; HIF-2a block: -8.4; Shn3 inh set2: 21.1; KKLEB tox: -2.7

What do the screens show for `CC(=O)c1ccc(OCC(O)CN2CCN(CCN3C(=O)c4cccc5cccc(c45)C3=O)CC2)cc1` (configuration not stated)?
Peg3 promoter: 50.0*; CF NFkB block: -27.0; HIF-2a block: 11.6; TRPM1 prom inh: -3.3; Shn3 inh set2: 10.6; KKLEB tox: -2.4

What do the screens show for `CC(C)(C)OC(=O)CNC(=O)c1[nH]cnc1C(=O)Nc1ccc(CNC(=O)OC(C)(C)C)cc1`?
Peg3 promoter: 65.6*; CF NFkB block: 43.4; HIF-2a block: 4.8; TRPM1 prom inh: 1.3; Shn3 inh set2: 18.1; KKLEB tox: -14.3

How did CN1CCCN=C1COC(=O)C(O)(c1ccccc1)C1CCCCC1 (configuration not stated) do in these assays?
Peg3 promoter: -7.1; CF NFkB block: 18.7; HIF-2a block: -7.2; TRPM1 prom inh: -8.5; Shn3 inh set2: -1.9; KKLEB tox: -63.7*
